Source: PubChem BioAssay AID1053205 (Broad Institute, 2014)
Entries with a potency or affinity are not part of this list. Records with an inconclusive call do not appear. Calls of active or inactive are those of the source.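 Rule for the calls: active = compounds lowering the FRET ratio whose fitted half-maximal concentration is at most twice their top tested dose; inconclusive = flat partial drop between 30 and 70 percent, or bad fit; inactive = the rest.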

Target: Voltage-dependent L-type calcium channel subunit alpha-1D (Homo sapiens) (UniProt Q01668)
Experiment: disruptors of CaV1.3 IQ/ICDI domain association – cell-based, HEK293, YFP-IQ/CFP-ICDI FRET, cherry-picks, dose response (AID 1053205)
Details: HEK293 YFP-IQ/CFP-ICDI FRET ratio, 10 min; series mostly up to 35 µM

Voltage-dependent L-type calcium channel subunit alpha-1D (Homo sapiens), sequence (Q01668 whole entry, looked up, the tested form may be a part): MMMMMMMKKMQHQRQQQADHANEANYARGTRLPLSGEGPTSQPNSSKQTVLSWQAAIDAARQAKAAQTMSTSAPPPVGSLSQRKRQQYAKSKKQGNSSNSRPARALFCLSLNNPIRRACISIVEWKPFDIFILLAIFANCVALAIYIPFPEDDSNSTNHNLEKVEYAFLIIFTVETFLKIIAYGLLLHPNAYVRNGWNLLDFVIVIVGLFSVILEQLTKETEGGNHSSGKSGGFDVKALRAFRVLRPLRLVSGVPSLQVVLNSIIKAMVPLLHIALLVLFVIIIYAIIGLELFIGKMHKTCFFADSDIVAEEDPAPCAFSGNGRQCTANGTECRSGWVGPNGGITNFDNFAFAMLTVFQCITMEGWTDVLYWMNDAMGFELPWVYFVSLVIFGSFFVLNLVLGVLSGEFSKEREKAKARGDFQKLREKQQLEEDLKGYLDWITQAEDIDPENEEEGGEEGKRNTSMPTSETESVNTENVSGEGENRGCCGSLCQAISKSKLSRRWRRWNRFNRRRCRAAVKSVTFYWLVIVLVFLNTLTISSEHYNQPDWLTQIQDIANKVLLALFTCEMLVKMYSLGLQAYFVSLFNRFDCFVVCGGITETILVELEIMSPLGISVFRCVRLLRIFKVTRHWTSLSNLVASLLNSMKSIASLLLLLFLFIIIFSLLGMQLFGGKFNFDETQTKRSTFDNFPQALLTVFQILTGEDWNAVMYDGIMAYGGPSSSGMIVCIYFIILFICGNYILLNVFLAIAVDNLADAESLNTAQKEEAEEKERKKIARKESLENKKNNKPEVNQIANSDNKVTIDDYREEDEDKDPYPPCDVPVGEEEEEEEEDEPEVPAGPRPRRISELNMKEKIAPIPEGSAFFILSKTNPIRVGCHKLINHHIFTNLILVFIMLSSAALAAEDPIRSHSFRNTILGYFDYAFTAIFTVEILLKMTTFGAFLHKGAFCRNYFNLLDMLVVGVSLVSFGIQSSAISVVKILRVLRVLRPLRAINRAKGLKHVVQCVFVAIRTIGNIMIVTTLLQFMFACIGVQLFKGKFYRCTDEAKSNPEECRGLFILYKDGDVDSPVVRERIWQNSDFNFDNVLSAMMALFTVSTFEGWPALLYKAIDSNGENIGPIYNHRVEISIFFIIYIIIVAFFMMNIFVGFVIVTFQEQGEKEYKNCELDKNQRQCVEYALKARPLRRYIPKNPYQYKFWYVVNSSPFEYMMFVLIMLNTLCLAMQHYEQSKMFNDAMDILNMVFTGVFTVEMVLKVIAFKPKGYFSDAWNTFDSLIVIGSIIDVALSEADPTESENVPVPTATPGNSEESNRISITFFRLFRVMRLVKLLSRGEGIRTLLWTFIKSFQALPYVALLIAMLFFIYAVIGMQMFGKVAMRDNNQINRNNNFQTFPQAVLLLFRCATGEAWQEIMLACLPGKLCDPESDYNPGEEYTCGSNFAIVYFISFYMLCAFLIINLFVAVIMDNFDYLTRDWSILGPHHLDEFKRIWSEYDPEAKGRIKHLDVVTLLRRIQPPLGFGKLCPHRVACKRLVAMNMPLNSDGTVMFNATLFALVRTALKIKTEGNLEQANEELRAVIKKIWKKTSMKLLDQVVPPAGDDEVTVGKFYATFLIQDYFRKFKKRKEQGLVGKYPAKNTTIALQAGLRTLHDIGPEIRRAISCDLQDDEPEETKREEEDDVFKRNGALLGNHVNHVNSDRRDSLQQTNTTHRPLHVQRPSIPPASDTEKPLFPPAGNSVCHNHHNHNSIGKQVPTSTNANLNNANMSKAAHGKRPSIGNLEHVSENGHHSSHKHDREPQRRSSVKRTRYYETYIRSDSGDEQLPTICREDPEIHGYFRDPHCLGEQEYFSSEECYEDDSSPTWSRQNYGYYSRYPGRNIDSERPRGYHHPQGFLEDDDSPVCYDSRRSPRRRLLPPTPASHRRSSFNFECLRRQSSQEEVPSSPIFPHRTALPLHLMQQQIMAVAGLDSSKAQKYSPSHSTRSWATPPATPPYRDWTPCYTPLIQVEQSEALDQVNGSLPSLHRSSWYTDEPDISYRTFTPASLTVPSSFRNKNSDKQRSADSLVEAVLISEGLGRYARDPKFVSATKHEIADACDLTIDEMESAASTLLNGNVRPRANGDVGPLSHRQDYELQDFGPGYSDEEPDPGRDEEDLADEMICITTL

outcome, inactive:
CCN(CC)Cc1c(O)c(Cl)cc2c(C)cc(=O)oc12
Cc1ccc(-n2nnnc2CNC(=O)C(=O)c2c[nH]c3ccccc23)cc1C
N#C/C(=C\c1ccco1)C(=O)Nc1cccc2ncccc12
Cc1cc2c(C)cc(=O)oc2c2c1NCCC2
COc1cc2sc3cc(NCC[C@@H]4CCCN4C)ccc3c(=O)c2cc1OC
Cc1ccc(O)c(NC(=S)NC(=O)COc2ccc(Br)cc2)c1
CCN1C(=O)c2cccc3c(S(=O)(=O)N(C)C)ccc1c23
COc1ccc(C2c3ccc(O)cc3Oc3ncn4nc(-c5ccccn5)nc4c32)cc1 (stereo unspecified)
O=C(c1cccc(Cl)c1)N1CCC(=O)N(C(COCc2ccccc2)Cc2ccccc2)CC1 (stereo unspecified)
Cc1ccc2c(c1)-c1c(cnn1CC(=O)Nc1ccccc1N1CCN(C)CC1)CO2
N#Cc1c(NCCCO)nc(NCc2ccccc2)c2c1CCN(Cc1ccccc1)C2
CC(C)C(=O)Nc1sc2c(c1C(N)=O)CCN(Cc1ccccc1)C2
CCOc1ccc2nc(NCCCNC(=O)c3cc(OC)c(OC)c(OC)c3)c(C#N)cc2c1
COc1ccc(CCN=C(N)NS(=O)(=O)c2ccc(F)cc2)cc1
CCn1c(=NC(=O)CSC(C)=O)sc2cc(OC)ccc21
CCCCN(CCCC)CC(O)Cn1c2ccccc2c(=O)c2ccccc21 (stereo unspecified)
O=C(O)c1cccc(NC(=O)c2cn(-c3ccccc3)nc2-c2cccc(Br)c2)c1
S=C(NCC1CCCO1)N1CCN(Cc2ccccc2Cl)CC1 (stereo unspecified)
CCOc1ccc(-n2c(SCC(=O)Nc3nccs3)nnc2-c2ccoc2C)cc1
CCC(C)n1c(=N)c(C#N)cc2c(=O)n3cc(C)ccc3nc21 (stereo unspecified)
CCc1nc2ccc(C(=O)NCCc3c[nH]c4ccccc34)cn2c1N(C=O)CCC(C)C
COc1ccc(Cn2nnnc2C(CC(C)C)N2CCC(C(N)=O)CC2)cc1 (stereo unspecified)
Cc1cc(C)nc(SCC(=O)Nc2ccc(S(=O)(=O)Nc3onc(C)c3C)cc2)n1
CC(=O)NNc1cc(N2CCOCC2)nc(N2CCOCC2)n1
Cc1ccc(S(=O)(=O)CCC(=O)OCC(=O)Nc2cccc(S(=O)(=O)N3CCCCC3)c2)cc1
Cc1c(C(=O)NCc2cccc(C(F)(F)F)c2)sc(=O)n1Cc1ccc(C(=O)N(C)C)cc1
COc1ccc(CCNC(=O)CSc2cn(Cc3cccc(C)c3)c3ccccc23)cc1OC
CCOC(=O)c1c2ccc(OCC(=O)NN)cc2n2ccccc12
COc1ccc(Br)c(Cn2c(C)c(C(=O)NCc3ccc4c(c3)OCCO4)sc2=O)c1
Fc1ccc(-c2nc3ccccn3c2NCc2ccc3c(c2)OCO3)cc1
CCOC1=NN(c2ncc(C(F)(F)F)cc2Cl)C(=O)C1
Nn1c(SCC(=O)N2CCCC2)nnc1-c1cccs1
Cc1ccc2nc3c(cc(C(N)=S)c(=N)n3CCCOC(C)C)c(=O)n2c1
O=C(O)c1ccc(N/N=C/c2ccc(-c3ccccc3Cl)o2)cc1
O=C(NCc1ccc(F)cc1)C1CCCN1C(=O)Nc1cccc(F)c1 (stereo unspecified)
Cc1ccc(S(=O)(=O)Nc2ccc(Nc3ccccc3)cc2)cc1
